Test systems include NCI-H23 lung; NCI-H226 lung; NCI-H322M lung; HOP-62 NSCLC; NCI-H460 lung; HOP-92 NSCLC; NCI-H522 lung; A549/ATCC NSCLC; 786-0 renal; COLO 205 colon.
Holding throughout (experiment): NCI-60 one-dose screen, 48 h (100 = growth as untreated, 0 = no growth, -100 = all killed)
Details in all cases: 10 µM unless noted

Each structure is given as a SMILES string. The panel holds about 83,000 compounds, 20% with a hit somewhere; the sample as a whole holds those more often.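 Values shown are percent growth following 48 h exposure of cells in 96-well plates to a single concentration of compound; below 10 was considered active.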 Unmarked numbers belong to inactive results. Activity calls are given as the source filed them.

This note sets out measurements from PubChem BioAssay (NCI).

For the molecule `N#Cc1nc(-c2ccccc2)oc1S(=O)(=O)N1CCN(c2ccc(F)cc2)CC1`, the growth with NCI-H23 lung is 80.8%; with NCI-H226 lung, 85.7%; with NCI-H322M lung, 91.6%; in the experiment on HOP-62 NSCLC it was 112%; in the experiment on NCI-H460 lung, 102%; with HOP-92 NSCLC, 76%. The growth in the experiment on NCI-H522 lung was 2.64% (active); with A549/ATCC NSCLC, 101%; in the experiment on 786-0 renal it was 64.9%; in the experiment with COLO 205 colon it was 33.6%.

For `O=C(/C=C/c1ccc(Cl)cc1)c1cccc(OCCCOc2cccc(C(=O)/C=C/c3ccc(Cl)cc3)c2)c1`, the growth with NCI-H23 lung was 102%; in the experiment with NCI-H226 lung, 104%; with NCI-H322M lung, 103%; in the experiment with HOP-62 NSCLC, 107%; in the experiment on NCI-H460 lung, 102%; in the experiment with HOP-92 NSCLC, 120%. The growth in the experiment with NCI-H522 lung was 96.2%; with A549/ATCC NSCLC, 92.7%; with 786-0 renal, 102%; in the experiment on COLO 205 colon, 113%.

In the case of `O=C(N=Nc1c(O)[nH]c2ccccc12)Nc1ccc(F)cc1`, the growth is 96.8% in the experiment with NCI-H23 lung; 91.7% in the experiment with NCI-H226 lung; 93.8% in the experiment on NCI-H322M lung; 83.2% with HOP-62 NSCLC; 108% with NCI-H460 lung; 94% with HOP-92 NSCLC. The growth in the experiment on NCI-H522 lung was 78.5%; in the experiment on A549/ATCC NSCLC, 87.5%; with 786-0 renal it was 97.3%; in the experiment on COLO 205 colon it was 103%.

As to `N[C@H]1CCC[C@@H]1NCCCCN1C(=O)c2cccc3cc([N+](=O)[O-])cc(c23)C1=O`, the growth in the experiment with NCI-H23 lung is 47.7%; in the experiment with NCI-H226 lung, 34.4%; in the experiment with NCI-H322M lung it was 53.4%; in the experiment on HOP-62 NSCLC it was 38.4%; in the experiment with NCI-H460 lung, 13.7%; in the experiment on HOP-92 NSCLC it was 30.1%. In addition, the growth in the experiment on NCI-H522 lung was 38.4%; in the experiment with A549/ATCC NSCLC, 27.6%; in the experiment with 786-0 renal, 31%; with COLO 205 colon, 26%.

On to `CCN1C(=O)N(CC)C2C1NN=c1s/c(=C3\C(=O)N(CCC(C)C)c4ccccc43)c(=O)n12` (stereo not given), for which the growth in the experiment with NCI-H23 lung was 30.8%; in the experiment with NCI-H226 lung it was 56.3%; in the experiment with NCI-H322M lung, 52.1%; in the experiment on HOP-62 NSCLC, 38.9%; in the experiment with NCI-H460 lung, 5.57% (active); with HOP-92 NSCLC it was 40.4%. Also, the growth is 1.9% (active) in the experiment on NCI-H522 lung, 14.2% in the experiment with A549/ATCC NSCLC, 29.1% with 786-0 renal and 12.3% in the experiment on COLO 205 colon.

As to `O=C(/C=C/C12c3ccccc3C(c3ccccc31)C1C(=O)NC(=O)C12)c1ccc(Br)cc1` (stereo not given), the growth is 50% with NCI-H23 lung; 94.4% in the experiment on NCI-H226 lung; 55.8% in the experiment with NCI-H322M lung; 56.3% in the experiment on HOP-62 NSCLC; 34.6% with NCI-H460 lung; 74.5% in the experiment on HOP-92 NSCLC. The growth with NCI-H522 lung is 47.1%; in the experiment on A549/ATCC NSCLC it was 50.2%; with 786-0 renal, 69.2%; in the experiment on COLO 205 colon, 58.8%.

Take `COc1ccc(C(=O)/C=C/c2ccc(Cl)cc2)cc1S(=O)(=O)Nc1c(N)nc(SC)[nH]c1=O`: the growth is 84.1% in the experiment on NCI-H23 lung; 83.2% in the experiment on NCI-H226 lung; 27.7% in the experiment on NCI-H322M lung; 32.6% with HOP-62 NSCLC; 84% in the experiment with NCI-H460 lung; 73.7% with HOP-92 NSCLC. Also, the growth is 59.7% in the experiment on NCI-H522 lung, 31.4% with A549/ATCC NSCLC, 31% in the experiment with 786-0 renal and 49.8% in the experiment with COLO 205 colon.

For `CN1CCN(C(=O)C(C)(C)c2ccc(C(=O)Nc3cn4cc(-c5ccncc5)ccc4n3)cc2)CC1`, the growth in the experiment with NCI-H23 lung is 10.1%; in the experiment with NCI-H226 lung it was 9.69% (active); with NCI-H322M lung, 17%; in the experiment on HOP-62 NSCLC it was 4.05% (active); in the experiment with NCI-H460 lung, 10.8%; with HOP-92 NSCLC it was 3.02% (active). The growth is -1.24% (active) with NCI-H522 lung, 10.2% in the experiment on A549/ATCC NSCLC, -19.9% (active) in the experiment with 786-0 renal and 2.48% (active) in the experiment with COLO 205 colon.

Consider `COc1ccc(C2=CC(c3cc(OC)c(OC)c(OC)c3)n3ncnc3N2)cc1` (stereo not given), for which the growth was 29.1% in the experiment on NCI-H23 lung; 51.1% with NCI-H226 lung; 43% in the experiment with NCI-H322M lung; 9.09% (active) in the experiment on HOP-62 NSCLC; 0.735% (active) with NCI-H460 lung; 27% with HOP-92 NSCLC. Also, the growth in the experiment with NCI-H522 lung is -13.3% (active); with A549/ATCC NSCLC, 14.3%; in the experiment with 786-0 renal it was 17.9%; with COLO 205 colon, -64.8% (active).

For `Cc1ccc2c(-n3nc(C#N)c(C#N)c3N)cc(=O)[nH]c2c1`, the growth in the experiment with NCI-H23 lung is 88.9%; with NCI-H226 lung, 78.7%; in the experiment with NCI-H322M lung, 66.8%; in the experiment on HOP-62 NSCLC, 68.1%; in the experiment on NCI-H460 lung, 81.1%; with HOP-92 NSCLC, 84.3%. The growth in the experiment with NCI-H522 lung was 77%; with A549/ATCC NSCLC it was 91%; in the experiment on 786-0 renal it was 85.3%; in the experiment with COLO 205 colon it was 97.8%.

For the molecule `Cc1cccc[n+]1C1c2ccccc2-c2ccccc21`, the growth with NCI-H23 lung was 103%; in the experiment with NCI-H226 lung, 96.1%; in the experiment with NCI-H322M lung, 107%; in the experiment on HOP-62 NSCLC it was 70.5%; with NCI-H460 lung, 106%; with HOP-92 NSCLC, 68.9%. The growth was 57.9% in the experiment with NCI-H522 lung, 78.8% in the experiment on A549/ATCC NSCLC, 90.7% in the experiment with 786-0 renal and 75.3% with COLO 205 colon.

Turning to `COc1cc(C(=O)c2c(-c3ccccc3)oc3c(OC)cccc23)cc(OC)c1OC`, the growth with NCI-H23 lung is 23.8%; with NCI-H226 lung it was 8.39% (active); with NCI-H322M lung, 46.2%; with HOP-62 NSCLC, 30%; in the experiment with NCI-H460 lung it was 3.18% (active); with HOP-92 NSCLC it was -1.18% (active). Also, the growth is 13.9% in the experiment with NCI-H522 lung, 17% with A549/ATCC NSCLC, 9.22% (active) in the experiment with 786-0 renal and -15.7% (active) in the experiment on COLO 205 colon.

For the molecule `CN(C)S(=O)(=O)Oc1ccc(-c2sc3cc(OS(=O)(=O)N(C)C)ccc3c2C(=O)c2ccc(OCCN3CCCCC3)cc2)cc1`, the growth with NCI-H23 lung is 74.4%; in the experiment on NCI-H226 lung, 64.6%; in the experiment on NCI-H322M lung, 87.9%; with HOP-62 NSCLC, 49.8%; with NCI-H460 lung, 32.2%; with HOP-92 NSCLC, 28.5%. Further, the growth is 39.6% with NCI-H522 lung, 52.7% with A549/ATCC NSCLC, 21.5% in the experiment on 786-0 renal and 36.1% with COLO 205 colon.
